# This is part of a sample that, as a whole, favours compounds with a hit. Of some 83,000 tested, about 20% had one in any assay.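 Method: cells in 96-well plates; compound added at one concentration; 48 h incubation; percent growth measured; values under 10 scored active.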 A number with no mark means an inactive call. Activity calls are given as the source filed them.
# System: MDA-MB-468 breast
# Assay: NCI-60 one-dose screen, 48 h (100 = growth as untreated, 0 = no growth, -100 = all killed)
# Conditions: 10 µM unless noted
row,Structure (SMILES),growth
1,CC1=C(CC(=O)c2cccc([N+](=O)[O-])c2)C(=O)c2ccccc2C1=O,-52.5% (active)
2,CC(O)C(O)C(O)C(O)C(O)C(=O)NNc1ccccc1 (centres undefined),96.5%
3,CCCCc1ccc(NC(=O)N(CCCl)N=O)cc1,91.4%
4,O=S(O)c1cc(Cl)cc(Cl)c1OCc1ccccc1,84%
5,CCCCCCCCCCCCSC1=CC(=O)C=CC1=O,82.8%
6,O=C(CCCC(=O)Nc1ccc(Cn2nnc3cc(Cl)c(Cl)cc32)cc1)Nc1ccc(CN2N=NC3C=C(Cl)C(Cl)=CC32)cc1 (centres undefined),59.1%
7,O=C(Cc1ccc(/C=C/C(=O)c2ncc[nH]2)cc1)Nc1ccc(C(F)(F)F)cc1,15.1%
8,COc1ccc(/C=C/c2c(C(=O)/C=C/c3ccc(F)cc3)c(C)nc3ccccc23)cc1,51.5%
9,Clc1nc2ccccc2cc1Cn1nnc(Cc2ccccc2)n1,11.1%
10,NS(=O)(=O)c1cccc(Nc2nc(SCC(=O)c3ccc(Cl)cc3)nc3ccccc23)c1,80.1%
11,Cc1nn(-c2ccc(Br)cc2)c2nc3[nH]c(=O)[nH]c(=O)c3nc12,116%
12,O=C1C=C(SCCO)C(=O)c2ccccc21,-42.6% (active)
13,CCOC(=O)N1CCN(c2nc(Nc3cc(C)[nH]n3)c3ccccc3n2)CC1,30.6%
14,N=c1ccc2nc3ccc(N)cc3sc-2c1,-16.2% (active)
15,CCSc1nc2c([nH]1)c(=O)n(C)c(=S)n2C,109%
16,CCCCCCC/C=C/[C@H]1O[C@]2(O)C(=O)C=C3C[C@@H](O[C@@H]4O[C@H](CO)[C@@H](O)C(O)[C@@H]4O)C[C@@H]3[C@H]2C=C1C (some centres undefined),-3.04% (active)
17,O=C1CCC23OC(c4ccccc4N12)C(O)C(O)C3O (centres undefined),114%

row,Structure (SMILES),growth
1,CCCCC/C=C/CCC(=O)N[C@H]1[C@H](Oc2c3cc4cc2Oc2ccc(cc2Cl)[C@@H](O[C@@H]2O[C@H](CO)[C@@H](O)[C@H](O)[C@H]2NC(C)=O)[C@@H]2NC(=O)[C@H](NC(=O)[C@@H]4NC(=O)[C@H]4NC(=O)[C@@H](Cc5ccc(c(Cl)c5)O3)NC(=O)[C@@H](N)c3ccc(O)c(c3)Oc3cc(O)cc4c3)c3ccc(O)c(c3)-c3c(O[C@H]4O[C@H](CO)[C@@H](O)[C@H](O)[C@@H]4O)cc(O)cc3[C@H](C(=O)O)NC2=O)O[C@H](CO)[C@H](O)[C@@H]1O,110%
2,Cn1cc(-c2ncnc3ccc(-c4cnc(Cl)c(NS(C)(=O)=O)c4)cc23)c2ccccc21,-1.16% (active)
3,COc1ccc(-c2ccccc2)cc1C(=O)c1ccc(-c2ccccc2)cc1,64.6%
4,O=C(CC1(O)C(=O)Nc2ccc(Br)cc21)c1ccc(Cl)cc1 (centres undefined),100%
5,CC(C)C[C@H](NC(=O)Cn1ccc(NCc2ccccc2)cc1=O)B(O)O,-41.2% (active)
6,Cc1cc2c(-c3nc4ccccn4c3NC34CC5CC(CC(C5)C3)C4)c(O)c(O)cc2c(O)c1-c1c(C)cc2c(-c3nc4ccccn4c3NC34CC5CC(CC(C5)C3)C4)c(O)c(O)cc2c1O,-10.7% (active)
7,C/C(O)=C(\C=N\C(N)=S)C(=O)Nc1ccccc1,92.8%
8,N#Cc1ccc(O)c(C2=NCC(c3ccc(-c4ccccc4)cc3)O2)c1 (centres undefined),26.9%
9,Cn1c(=O)c2[nH]c(=S)n(Cc3ccccc3)c2n(C)c1=O,115%
10,COC(=O)c1cc2c3c(cc(O)c2[nH]1)N(C(=O)C1Cc2cc(OC)c(OC)c(OC)c2N1)CC3CCl (centres undefined),-41.8% (active)
11,Cc1ccc(NC(=O)Nc2nc3ccccc3s2)cc1NC(=O)Nc1nc2ccccc2s1,96%
12,COC(=O)CCCCCn1c2ccccc2c2c3c(c4c5ccccc5[nH]c4c21)C(=O)N(O)C3=O,45.3%
13,COc1ccc(-c2nc(SCC(=O)Nc3nc(-c4ccccc4)cs3)[nH]c(=O)c2C#N)cc1,84.2%
14,C=C(C)[C@@H]1CC[C@]2(CNCCO)CC[C@]3(C)[C@H](CC[C@@H]4[C@@]5(C)CCC(N)[C@@](C)(CO)[C@@H]5CC[C@]43C)[C@@H]12 (some centres undefined),-86.8% (active)
15,Brc1ccc(Nc2csc(-c3ccccn3)n2)cc1,97.5%
16,CC(C)NC(=O)OCC#CCOC(=O)NC(C)C,99.9%
17,CCCNc1nc2ccccc2c2c(=O)c3cccc(Cl)c3sc12,36.2%
